Measured potencies and affinities stand elsewhere. Calls of active or inactive are those of the source. The limit is not given here; nearly all actives have IC50 up to about 0.91 µM.
target: Calcium-dependent protein kinase 4 (Plasmodium falciparum (isolate 3D7)) (UniProt Q8IBS5); assay: PfCDPK4 kinase inhibitors, biochemical, TCAMS library (AID 1159588); details: recombinant PfCDPK4, Kinase-Glo ATP depletion luminescence
Sequence (Q8IBS5 whole entry, looked up): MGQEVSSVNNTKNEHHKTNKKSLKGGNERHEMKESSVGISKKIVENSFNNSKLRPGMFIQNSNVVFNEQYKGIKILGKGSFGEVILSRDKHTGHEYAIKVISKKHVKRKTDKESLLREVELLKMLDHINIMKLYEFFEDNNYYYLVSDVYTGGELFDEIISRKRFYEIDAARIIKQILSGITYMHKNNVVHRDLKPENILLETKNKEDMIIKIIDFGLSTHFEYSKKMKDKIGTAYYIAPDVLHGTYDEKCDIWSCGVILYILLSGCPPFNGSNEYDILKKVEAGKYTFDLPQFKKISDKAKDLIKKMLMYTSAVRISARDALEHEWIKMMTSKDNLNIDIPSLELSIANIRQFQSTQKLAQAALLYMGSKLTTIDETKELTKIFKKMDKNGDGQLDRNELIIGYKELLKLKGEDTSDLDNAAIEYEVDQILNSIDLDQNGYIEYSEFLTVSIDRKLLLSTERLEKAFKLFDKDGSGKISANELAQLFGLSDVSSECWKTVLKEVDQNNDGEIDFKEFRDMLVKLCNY

outcome, inactive:
Cn1cncc1C(=O)Nc1cccc(-c2ccc(-c3nc4ccc(F)cc4[nH]3)cc2)c1, CSc1ccccc1NC(=S)NC1CCN(CCCCCNC(=O)/C=C/c2ccc(Cl)c(Cl)c2)CC1, NC(=O)C1Cc2ccccc2CN1CC(=O)Nc1ccccc1Sc1ccccc1 (stereo not drawn), Cc1nc(/N=C(\N)NC(=O)NC2CCCCC2)nc2ccccc12, Fc1ccc(-c2cncc(Nc3ccncc3)n2)cc1, Cc1ccc(Nc2nc(C)cc(NC3CCCC3)n2)cc1, O=C(Nc1cccc(CN2CCCN(Cc3ccsc3)CC2)c1)c1cc2ccccc2s1, CCc1cccc(OCC2CCCN(c3ccc(C(=O)NC4CC4)cn3)C2)c1 (stereo not drawn)

— PubChem BioAssay
